Screening results as filed in PubChem.
ssDAF12 agonist: S. stercoralis DAF-12 activation, primary screen. 1% of 370,000 active. activation, % at 6.8 µM. HEK293 ssDAF-12/GRIP1 lit1-tk-luc reporter, luminescence; % of 3 µM dafachronic acid response;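 active = activation above the mean over all tested compounds plus 3 SD, cut at about 0.9% in these data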
DAX1 inh-1: inhibitors of human orphan nuclear receptor DAX1 (NR0B1). 0.99% of 340,000 active. P51843. inhibition, % at 6.75 µM. HEK293 Gal4-DAX1 luciferase reporter, luminescence;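 active = inhibition above the mean over all tested compounds plus 3 SD, cut at about 4.2% in these data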;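 also: inhibition shows as a rise in luminescence from relieved DAX1 repression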
Target sequence (P51843 207-470 limits assumed): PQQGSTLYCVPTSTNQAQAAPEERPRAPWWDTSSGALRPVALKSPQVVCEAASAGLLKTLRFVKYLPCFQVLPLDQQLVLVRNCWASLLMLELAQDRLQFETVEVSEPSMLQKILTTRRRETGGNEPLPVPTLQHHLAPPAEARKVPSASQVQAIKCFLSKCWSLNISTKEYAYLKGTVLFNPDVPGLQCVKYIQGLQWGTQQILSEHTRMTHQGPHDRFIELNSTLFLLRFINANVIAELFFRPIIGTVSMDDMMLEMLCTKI
hgDAF12 agonist: hgDAF-12 agonism, primary luciferase screen; HEK293 GAL4-hgDAF12 UAS-luciferase reporter, agonist luminescence; normalized to butyrate control; activation, % at 6.8 µM; 1.8% of 370,000 active; AID 687014;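 active = activation above a cutoff set at the mean of all screened compounds plus 3 SD, cut at about 10% in these data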
hcDAF12 agonist: activators of H. contortus DAF-12 nuclear receptor. HEK293 hcDAF-12 lit1-tk-luc reporter, luminescence; 0% DMSO, 100% Δ7-dafachronic acid. activation, % at 6.8 µM. 1.4% of 370,000 active. AID 652067;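 active = activation above the mean of all tested compounds plus 3 SD, cut at about 5.5% in these data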
DAX1 inh-2: DAX1 (NR0B1) inhibition, primary screen; 1.1% of 370,000 active; AID 652010; HEK293T StAR-luciferase reporter, SF-1/DAX-1 repression relief; inhibition, % at 6.8 µM;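 active = inhibition above the mean over all tested compounds plus 3 SD, cut at about 3.6% in these data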;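 also: higher inhibition means more luminescence from relief of DAX-1 repression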
FXN GAA850 act: frataxin GAA850 promoter activation; 0.56% of 360,000 active; HEK293 lucGAA850 FXN promoter luciferase reporter, 24 h; percent of 10 µM SAHA response; activation, % at 6 µM;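 active = activation above the average of all compounds screened plus 3 SD, cutoff fixed separately per campaign, cut at about 7.5% in these data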
Large screens that a line does not name were inactive. An excerpt weighted towards active compounds, which were near 4.5% of everything screened.

CCNC(=O)Nc1nc2ccccc2s1	hgDAF12 agonist 13
Cn1ccnc1CN1CCC[C@]2(CC[C@H](CCC#N)O2)C1	none (no result: DAX1 inh-1, FXN GAA850 act)
CN(C)c1ccc(-c2csc(C(C)(O)c3cccc(F)c3)n2)cc1 (stereo unspecified)	none (no result: DAX1 inh-1)
COCc1ccc(C(=O)N(C)CC2CCCN(CCc3ccc(Cl)cc3)C2)o1 (stereo unspecified)	none
Cc1c(C(=O)NCCc2ccccc2)oc2ccc(S(=O)(=O)N3CCOCC3)cc12	none
CCC(=O)NCCc1nc2cc(NC(=O)c3cccs3)ccc2n1C	DAX1 inh-2 3.6
Cc1ccc(C(=O)/C=C/c2ccc(-c3ccc(C)cc3)o2)cc1	none
O=C1CCc2cc(S(=O)(=O)Nc3ccccc3Cl)ccc2N1	none
O=C(Oc1ccc2c(-c3ccccc3)cc(=O)oc2c1)c1cccs1	DAX1 inh-1 4.4
Cc1[nH]n(-c2ccccc2)c(=O)c1C(c1cccc([N+](=O)[O-])c1O)c1c(C)[nH]n(-c2ccccc2)c1=O	none
CN(C)c1ccc(NC(=O)c2ccc([N+](=O)[O-])cc2Cl)cc1	hgDAF12 agonist 12
CCOc1ccc2nc(N3C(=O)CNC3=S)sc2c1	DAX1 inh-1 5.3
O=C(CNc1ccc(Br)cc1)Nc1ccc(S(=O)(=O)N2CCCCC2)cc1	none
COc1cc(C(NC(=O)C(F)(F)F)C2CCCC=C2c2ccccc2)cc(OC)c1OC (stereo unspecified)	none (no result: DAX1 inh-1, FXN GAA850 act)
O=C(Nc1cccc(C(F)(F)F)c1)Nc1nnc([C@@H]2C[C@H](O)[C@@H](CO)O2)s1	hgDAF12 agonist 10 (no result: DAX1 inh-1)
COC(=O)[C@]12C[C@H](CC(=O)NCCc3ccccc3OC)C(=O)N(CCc3ccc(OC)c(OC)c3)C1=C[C@H](C(C)(C)C)O[C@@H]2C	none (no result: DAX1 inh-1, FXN GAA850 act)
COc1ccccc1NS(=O)(=O)c1cccs1	none
COc1ccc2cc(-c3cccc4[nH]cc(C)c34)ccc2c1	ssDAF12 agonist 1.5 (no result: DAX1 inh-1, FXN GAA850 act)
Brc1ccc(-c2nnc(-c3cccc(Br)c3)o2)cc1	none
CC(=O)Nc1cc(-c2ccoc2)cn2c(-c3ccccc3)cnc12	none (no result: DAX1 inh-1)
Cc1ccc(C(=O)Nc2nccc(C)n2)cc1	DAX1 inh-1 4.8
Cn1c(O)c(N=Nc2ccc(F)cc2)c2ccccc21	hcDAF12 agonist 5.6
CC(=O)N1CCN(c2ccc(N3CCN(C(C)=O)[C@H](C)C3)c(C)c2)[C@@H](C)C1	none (no result: DAX1 inh-1, FXN GAA850 act)
CC1CN(C(C)C)C(=S)NC1=O (stereo unspecified)	DAX1 inh-2 3.6
CC(=O)c1ccc(NC(=O)Nc2ccc3c(c2)nc(C)n3C)cc1	DAX1 inh-2 4.0
COc1cc(NC(=O)C2CCCCC2)c(OC)cc1NC(=O)c1ccco1	none
Cc1cc(-c2c(C)[nH]n(-c3ccccc3)c2=O)n[nH]1	hcDAF12 agonist 5.8
O=S(=O)(Nc1ccc(O)c2ccccc12)c1cccs1	hcDAF12 agonist 6.7
Cc1ccnc(NC(=O)Cn2cc([N+](=O)[O-])cn2)c1	hgDAF12 agonist 11
COc1ccc(NC(=O)CSc2nnc3n2CCCCC3)cc1OC	none
Cc1nn(CC(=O)NCCCN2C(C)CCCC2C)c(=O)c2cc3occc3n12 (stereo unspecified)	none
CCCN1CCN(CC(=O)Nc2nc3ccccc3s2)CC1	ssDAF12 agonist 1.2
COc1ccc(/C=N/Nc2ccccn2)cc1OC	none (no result: DAX1 inh-1)
c1ccc(Cn2ccc(-c3cnc(-c4ccccc4)s3)n2)cc1	hgDAF12 agonist 12
Cc1nn(C)cc1/C=C/C(=O)c1cccs1	DAX1 inh-1 5.2, hgDAF12 agonist 12
Cc1ccc(Cc2c(-c3cccc(Br)c3)nc3ccc(C)cn23)cc1	hgDAF12 agonist 12 (no result: DAX1 inh-1, FXN GAA850 act)
O=C1/C(=C/c2cccnc2)CCc2c1[nH]c1ccccc21	hgDAF12 agonist 13
Cc1nc2cc(NC(=O)Nc3cccc([N+](=O)[O-])c3)ccc2n1C	hgDAF12 agonist 11
O=C(Cc1c(F)cccc1Cl)Nc1cc(S(=O)(=O)N2CCCCC2)ccc1N1CCOCC1	DAX1 inh-1 5.8
CSc1ccc(Cl)c(C(=O)OCC(=O)N2CCN(c3ccccc3)CC2)c1	none
Cc1ccc(Cc2c(-c3ccccc3)nc3c(C)cc(Br)cn23)cc1	none (no result: DAX1 inh-1, FXN GAA850 act)
CN(C)CCCSc1nc2ccccc2s1	ssDAF12 agonist 2.0
Cc1nc2cc(C(=O)N3CCN(C(=O)C(C)(C)C)CC3)ccc2n1C1CCCC1	none (no result: DAX1 inh-1, FXN GAA850 act)
C/C(=N/NC(=O)c1ccccn1)c1c[nH]c2ccccc12	DAX1 inh-1 5.8, hgDAF12 agonist 11.7
CN(Cc1ccccc1Cl)C(=O)CNC(=O)C12CC3CC(CC(C3)C1)C2	none
CC1(C)CC(=O)C2=C(C1)OC(N)=C(C#N)C21C(=O)N2CCCc3cccc1c32 (stereo unspecified)	ssDAF12 agonist 1.0
CN1CCN(C(=O)/C(=C/c2cn(S(=O)(=O)N(C)C)c3ccccc23)NC(=O)c2ccccc2F)CC1	none
O=C(CCS(=O)(=O)c1ccccc1)Nc1ncc([N+](=O)[O-])s1	none
O=C(N/N=C/c1cccs1)c1ccccn1	hgDAF12 agonist 12
O=C(NNS(=O)(=O)c1ccccc1[N+](=O)[O-])c1cccc(Cl)c1	ssDAF12 agonist 1.1
COc1ccc(-c2cc(-c3cc(F)ccc3O)[nH]n2)cc1OC	none
CCCCCCCCNS(=O)(=O)CC1NCc2cc(OC)ccc21 (stereo unspecified)	none (no result: DAX1 inh-1, FXN GAA850 act)
C/C(=N/NC(=O)c1ccoc1C)C12CC3CC(CC(C3)C1)C2	hgDAF12 agonist 13
Cc1c(C(=O)NC2CCCc3ccccc32)oc2ccc(S(=O)(=O)N3CCOCC3)cc12 (stereo unspecified)	DAX1 inh-1 5.8
COC(=O)C1=C(C)N(c2ccc(OC)cc2)C(C)=C(C(=O)OC)C1c1ccc(OC)cc1	none (no result: DAX1 inh-1)
CCN(C[C@H]1N[C@@](Cc2ccccc2)(C(=O)OC)[C@H]2C(=O)N(Cc3ccccc3)C(=O)[C@@H]12)C(=O)C1CCCCC1	DAX1 inh-2 4.2
C/C(Cn1cnc([N+](=O)[O-])n1)=N\NC(=O)c1ccc(F)cc1	none
CC(C)NC(=O)NC(=O)COC(=O)CCCSc1nc2ccccc2s1	DAX1 inh-1 7.4
CSCc1nc2sc(C(=O)Nc3nc(C)cs3)c(C)c2c(=O)[nH]1	hgDAF12 agonist 12
